Assay outcomes from PubChem BioAssay.
Only some compounds are listed: those with a hit (about 1.1% of all), similar ones and a draw of the others.
RXFP1 antag = RXFP1 (human) relaxin receptor antagonism. Q9HBX9. HEK293-RXFP1, relaxin-stimulated cAMP HTRF, 30 min; hits give low values. activity change, negative = inhibition, % at 57.5 µM. 350,000 compounds, 0.59% hits. AID 1259400;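 active = activity change of -60% or lower, but not beyond a set lower limit; inconclusive = change between -60% and -40%, or beyond the set limit; inactive = change above -40%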; also: % is scaled to controls: 0 for no effect and ±100 for the full control effect
gsp ag = gsp mutant agonism. gsp mutant cells, cAMP HTRF, 30 min. Potency, µM (series often up to 76.9 µM), inactives show at the top dose activation (cAMP increase), usual class: activators. 340,000 compounds, 0.13% hits. AID 624287; active = well fitted activation curve with a large enough effect; inconclusive = small, poorly fitted or top-dose-only effect, or another doubt; inactive = no such curve, though single readings can be large or run the other way; cell line not stated here;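 also: phosphodiesterase inhibitor Ro 20-1724 added with compounds to block cAMP breakdown; potency is read from the fitted curve at half-maximal effect; nearly all actives have a fitted effect of over 60% in size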
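Cells in DMEM/10% FBS with G418 were pretreated with compounds in DMSO plus […] (300 uM stock) for 30 min at 37C. cAMP was measured by HTRF (cAMP-d2 plus anti-cAMP antibody-K) after 30 min at room temperature.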
Tb PFK inh = T. brucei PFK enzyme inhibition. T. brucei PFK, ADP-Glo luminescence. AID 485367. Potency, µM (titrated, usually from 57.5 µM), without a hit: top-dose activity, negative = inhibition, most hits filed as inhibitors. 330,000 compounds, 0.17% hits. O15648;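 also: potency is read from the fitted curve at half-maximal effect; 0% = uninhibited 1x PFK enzyme wells and -100% = no-enzyme wells; nearly all actives have a fitted effect of over 60% in size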
Target sequence (O15648 whole entry, looked up): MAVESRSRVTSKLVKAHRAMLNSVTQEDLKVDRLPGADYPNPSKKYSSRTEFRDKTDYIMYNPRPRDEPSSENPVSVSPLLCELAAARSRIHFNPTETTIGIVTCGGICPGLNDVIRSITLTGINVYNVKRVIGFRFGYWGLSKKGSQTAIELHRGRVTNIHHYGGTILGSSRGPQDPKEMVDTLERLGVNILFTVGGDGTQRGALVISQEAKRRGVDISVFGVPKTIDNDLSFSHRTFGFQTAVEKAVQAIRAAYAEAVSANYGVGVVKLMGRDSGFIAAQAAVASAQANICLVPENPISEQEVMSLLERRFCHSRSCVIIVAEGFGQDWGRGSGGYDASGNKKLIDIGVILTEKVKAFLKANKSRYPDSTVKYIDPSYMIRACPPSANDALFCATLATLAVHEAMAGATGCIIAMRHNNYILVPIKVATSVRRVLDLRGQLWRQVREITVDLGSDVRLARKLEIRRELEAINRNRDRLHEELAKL
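Luminescent ADP detection (ADP-Glo, two-step: ATP depletion then ADP-to-ATP conversion for luciferase) reported PFK activity after 45 min room-temperature reaction of 1.25 nM enzyme with 0.5 mM F6P and 0.1 mM ATP at pH 8.0.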
RXFP1 agonist = agonists of human relaxin receptor RXFP1. Q9HBX9. HEK293T-RXFP1 cAMP TR-FRET, 30 min; response scale: percent of porcine relaxin response, buffer zero. Potency, µM (highest dose often 57.5 µM), without a hit: at the top dose activation, usual class: activators. 370,000 compounds, 0.3% hits; also: potency is read from the fitted curve at half-maximal effect; % is scaled to controls: 0 for no effect and ±100 for the full control effect; nearly all actives have a fitted effect of over 60% in size
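HEK293 cells stably expressing RXFP1, treated 30 min at 37C with compounds plus PDE4 inhibitor Ro 20174; cAMP measured by HTRF TR-FRET. Normalized to buffer and 29 nM porcine relaxin; EC50 by Hill fit.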
gsp antagonist = antagonizes gsp, the McCune-Albright syndrome mutation; gsp-mutant cells, cAMP HTRF, 30 min; Potency, µM (top dose mostly 76.9 µM), for inactives: at the highest dose activity change, negative = inhibition, actives largely listed as inhibitors; 340,000 compounds, 0.4% hits; AID 624288; calls by dose curve; cell line not stated here;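 also: intracellular cAMP measured with PDE inhibitor Ro 20-1724 present during compound exposure; potency is read from the fitted curve at half-maximal effect; % is scaled to controls: 0 for no effect and ±100 for the full control effect; nearly all actives have a fitted effect of over 65% in size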
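Measurement of cellular cAMP by homogeneous time-resolved fluorescence following a 30 min compound exposure at 37C. The PDE inhibitor […] was present throughout; the assay buffer was DPBS with 0.05% BSA and 0.005% Tween 20.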
p53 reactivator = mutant p53 re-activation in reporter cells; 320,000 compounds, 0.063% hits; Potency, µM (doses to about 92.2 µM), inactives show top-dose activity change, positive = activation, hits mostly activators; H1299 p53-A138V BP100-luciferase reporter, luminescence, 24 h; also: potency is read from the fitted curve at half-maximal effect; % of control where 0% means no effect; nearly all actives have a fitted effect of over 45% in size
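p53-null H1299 cells stably carrying temperature-sensitive p53-A138V and a BP100-luciferase reporter were pinned with compounds (4-point, 1:5 series) and held 24 hrs at 37 deg C. Luminescence was read 10 min after detection reagent.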
Active calls of the source: *; [ ] = dose if it differs, or a comment. Unless noted, calls follow the shape of the dose curve; as a rule, active = well fitted curve in the direction sought with a large enough effect; inconclusive = small, poorly fitted or top-dose-only effect, or another doubt; inactive = no such curve, though single readings can be large; an effect the other way counts as inactive or inconclusive.

What do the screens show for `CCOC(=O)c1c(C)nc(C)c(C(=O)OCC)c1-c1cccc(N)c1`?
RXFP1 antag: 9.4; gsp ag: 8.9%; Tb PFK inh: 0.7%; RXFP1 agonist: 1.0%; gsp antagonist: 2.2%; p53 reactivator: -7.6%

What do the screens show for `COc1ccccc1N1CCN(C(=S)Nc2ccc(S(=O)(=O)N3CCOCC3)cc2)CC1`?
RXFP1 antag: -5.4; gsp ag: 3.9%[15.4 µM]; Tb PFK inh: -0.3%; RXFP1 agonist: 2.4%; gsp antagonist: 31.6µM*; p53 reactivator: 1.1%

What do the screens show for `O/C(=C\c1nc2ccccc2nc1/C=C(\O)c1ccccc1)c1ccccc1`?
RXFP1 antag: -111.6*; gsp ag: 26.4%; Tb PFK inh: -4.9%; RXFP1 agonist: 3.9%; gsp antagonist: 0.1%; p53 reactivator: 0.5%

What do the screens show for `CCCS(=O)(=O)c1nc(S(=O)(=O)c2ccc(C)cc2)c(NCCCN2CCCC2=O)s1`?
RXFP1 antag: 22.9; gsp ag: 2.82µM*; Tb PFK inh: 0.7%; RXFP1 agonist: 17.2%; gsp antagonist: -4.5%; p53 reactivator: -17.7%

How did COc1ccc(N2CCN(CC(=O)c3ccc(Cl)cc3)CC2)cc1 do in these assays?
RXFP1 antag: -20.9; gsp ag: 1.7%; Tb PFK inh: 9.0%; RXFP1 agonist: -3.5%; gsp antagonist: -5.6%; p53 reactivator: 3.4%

Results for CCN(CC)CCCN1C(=O)C(O)=C(C(=O)c2cc3ccccc3o2)C1c1ccccn1 (stereo unspecified) ?
RXFP1 antag: 0.8; gsp ag: inconclusive; Tb PFK inh: 1.1%; RXFP1 agonist: inconclusive; gsp antagonist: 11.5%; p53 reactivator: -6.7%

Results for CCOc1ccc(C2C=C(c3ccc(C)cc3)Nc3nnnn32)cc1 (stereo unspecified) ?
RXFP1 antag: 8.6; gsp ag: 11.5%; Tb PFK inh: -8.3%; RXFP1 agonist: 0.7%; gsp antagonist: 39.8µM*; p53 reactivator: 9.1%

Results for Cc1ccc(C(C)C)c(OCc2ccc(C(=O)N/N=C/c3ccc(C(=O)O)cc3)cc2)c1 ?
RXFP1 antag: -68.5*; gsp ag: 9.5%; Tb PFK inh: 2.6%; RXFP1 agonist: 0.0%; gsp antagonist: -28.0%; p53 reactivator: -8.1%

What do the screens show for `N#Cc1c(NC(=O)CSc2nnc(-c3ccccc3)o2)sc2c1CCCC2`?
RXFP1 antag: 7.2; gsp ag: 1.2%; Tb PFK inh: -8.1%; RXFP1 agonist: 3.1%; gsp antagonist: 22.4µM*; p53 reactivator: 12.6%

Results for CCOc1cc(-c2ccc(OC(=O)c3ccc(OC)cc3)c(OC)c2)cc(=O)c2c(C)oc(C)c12 ?
RXFP1 antag: -17.2; RXFP1 agonist: 0.2%

What do the screens show for `CCN=c1scc(-c2cccs2)n1/N=C/c1cc(OC)ccc1O`?
RXFP1 antag: -1.8; gsp ag: 16.3%; Tb PFK inh: 0.5%; RXFP1 agonist: 0.3%; gsp antagonist: inconclusive; p53 reactivator: inconclusive

How did Cc1ccc2[nH]cc(C(c3ccccc3)c3ccc(C)s3)c2c1 (stereo unspecified) do in these assays?
RXFP1 antag: inconclusive; RXFP1 agonist: 1.4%

What do the screens show for `CCS(=O)(=O)c1nc(S(=O)(=O)c2ccc(Cl)cc2)c(NCCCN2CCCC2=O)s1`?
RXFP1 antag: 26.2; gsp ag: inconclusive; Tb PFK inh: -25.6%; RXFP1 agonist: 19.8%; gsp antagonist: 1.0%; p53 reactivator: -2.6%

What do the screens show for `COc1ccc(NC(=O)CSc2ccc3nnc(-c4ccccn4)n3n2)cc1OC`?
RXFP1 antag: 3.4; gsp ag: inconclusive; Tb PFK inh: -2.8%; RXFP1 agonist: -0.2%; gsp antagonist: 1.5%; p53 reactivator: 4.9%

What do the screens show for `CCn1c2ccccc2c2cc(/C=N/NC(=O)c3ccncc3)ccc21`?
RXFP1 antag: -7.8; gsp ag: -2.5%[15.4 µM]; Tb PFK inh: -0.3%; RXFP1 agonist: -0.3%; p53 reactivator: -6.4%

How did O=C(CCNc1ccc(Cl)cc1)c1cccs1 do in these assays?
RXFP1 antag: 1.4; gsp ag: 7.5%; Tb PFK inh: 11.8%; RXFP1 agonist: 1.3%; gsp antagonist: 11.2%; p53 reactivator: 15.8µM*

How did O=[N+]([O-])c1ccc2nc(-c3ccncc3)[nH]c2c1 do in these assays?
RXFP1 antag: 0.3; gsp ag: 10µM*; Tb PFK inh: 2.1%; RXFP1 agonist: 26.8%; gsp antagonist: -2.6%; p53 reactivator: 8.1%

How did O=[N+]([O-])c1cccc(-c2nc3ccc([N+](=O)[O-])cc3[nH]2)c1 do in these assays?
RXFP1 antag: 5.8; gsp ag: inconclusive; Tb PFK inh: 1.4%; RXFP1 agonist: 18.7%; gsp antagonist: -25.2%; p53 reactivator: 20.6%

Results for O=Cc1cc(N=Nc2ccccc2Cl)ccc1O ?
RXFP1 antag: -64.8*; gsp ag: -16.5%; Tb PFK inh: -4.7%; RXFP1 agonist: -2.3%; gsp antagonist: inconclusive; p53 reactivator: inconclusive

Results for COc1ccc(C(=O)CN2CCN(c3ncccn3)CC2)cc1 ?
RXFP1 antag: -0.9; gsp ag: 36.8%; Tb PFK inh: -2.7%; RXFP1 agonist: 3.2%; gsp antagonist: 50.1µM*; p53 reactivator: 4.7%

What do the screens show for `O=C(Cc1ccc(Br)c2ccccc12)N/N=C/c1ccccn1`?
RXFP1 antag: inconclusive; gsp ag: -15.1%[15.4 µM]; Tb PFK inh: -16.0%; RXFP1 agonist: -2.4%; gsp antagonist: 25.1µM*; p53 reactivator: 2.0%

How did Cc1ccc(OCC(=O)Nc2ccc3nc(Nc4cccc(Cl)c4)cc(C)c3c2)cc1 do in these assays?
RXFP1 antag: -10.8; RXFP1 agonist: 14.1µM*

What do the screens show for `O=C(/C=C/c1ccc(Cl)c([N+](=O)[O-])c1)Nc1cccc(NC(=O)c2ccco2)c1`?
RXFP1 antag: -35.4; gsp ag: 19.6%; Tb PFK inh: -26.4%; RXFP1 agonist: 4.5%; gsp antagonist: 35.5µM*; p53 reactivator: inconclusive

What do the screens show for `O=c1cc(C(F)(F)F)nc(SC/C=C/c2ccccc2)[nH]1`?
RXFP1 antag: -77.5*; gsp ag: -11.0%; Tb PFK inh: -2.4%; RXFP1 agonist: 1.3%; gsp antagonist: inconclusive; p53 reactivator: inconclusive

What do the screens show for `CCOC(=O)c1ccc(NC(=O)N2CC3CCCN3c3ccccc32)cc1` (stereo unspecified)?
RXFP1 antag: -11.7; RXFP1 agonist: 0.5%

How did Cc1cccc(Cl)c1NC(=O)N1CCN(c2ccnc3cc(Cl)ccc23)CC1 do in these assays?
RXFP1 antag: -4.3; gsp ag: 22.6%; Tb PFK inh: -6.2%; RXFP1 agonist: 3.1%; gsp antagonist: 28.2µM*; p53 reactivator: -1.2%

How did Cc1c(C#N)c2ncn(CCCN(C)C)c(=O)c2n1-c1ccccc1 do in these assays?
RXFP1 antag: -8.7; gsp ag: -0.3%; Tb PFK inh: 3.9%; RXFP1 agonist: 0.9%; gsp antagonist: 6.4%; p53 reactivator: 8.9%
